# V-ATPase pHluor = regulators of yeast V-ATPase proton transport | S. cerevisiae, pHLuorin cytosolic pH fluorescence | response, % at 10 µM | 350,000 tested, 0.37% active | AID 504577; in the data active = response mostly above about 7.3%, no sharp cut-off; inactive = mostly below about 5.4%; also: actives read high
# beta cell repl = induces beta-cell replication in MIN6 cells. MIN6 cells proliferation, ATPlite luminescence, 48 h; cells starved in 0.2% serum; 100% = growth in 10% serum. proliferation, % at 10 µM. 330,000 tested, 0.29% active;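 active = compounds whose signal lies at least 3.5 SD above the mean of all wells on their plate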;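 also: 0% = DMSO-treated cells in low-serum medium and 100% = 10% serum control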
# MOR-DOR ag-1 = OPRM1-OPRD1 heterodimerization agonism | P35372+P41143 | cells, luminescence | activation, % at 9.3 µM | 340,000 tested, 0.3% active; in the data active = activation above about 18%;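 also: 0% = vehicle-treated cells and 100% = reference agonist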
# Target sequence (P35372 whole entry, looked up): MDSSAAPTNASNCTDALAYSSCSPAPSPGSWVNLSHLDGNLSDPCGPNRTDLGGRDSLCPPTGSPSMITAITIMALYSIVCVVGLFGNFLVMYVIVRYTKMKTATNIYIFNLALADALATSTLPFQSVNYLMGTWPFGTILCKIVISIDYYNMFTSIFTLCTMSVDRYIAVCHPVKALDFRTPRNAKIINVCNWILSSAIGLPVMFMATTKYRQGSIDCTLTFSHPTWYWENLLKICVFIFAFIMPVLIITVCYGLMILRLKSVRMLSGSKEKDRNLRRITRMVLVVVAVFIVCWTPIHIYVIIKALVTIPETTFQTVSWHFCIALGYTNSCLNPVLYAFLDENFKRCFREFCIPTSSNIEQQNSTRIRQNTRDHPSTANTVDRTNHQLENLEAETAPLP
# Target sequence (P41143 whole entry, looked up): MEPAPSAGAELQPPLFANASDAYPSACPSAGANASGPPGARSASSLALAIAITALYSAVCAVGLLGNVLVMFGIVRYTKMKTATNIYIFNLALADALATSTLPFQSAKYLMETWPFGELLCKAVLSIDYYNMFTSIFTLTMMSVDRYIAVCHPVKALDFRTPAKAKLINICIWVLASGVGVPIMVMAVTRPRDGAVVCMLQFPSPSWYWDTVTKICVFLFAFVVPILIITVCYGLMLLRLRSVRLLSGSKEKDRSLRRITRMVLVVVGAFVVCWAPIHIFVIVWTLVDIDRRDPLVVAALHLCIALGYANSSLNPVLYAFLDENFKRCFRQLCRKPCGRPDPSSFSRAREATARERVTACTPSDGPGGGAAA
# HTR5A inv ctr = counter-screen for OPRM1-OPRD1 inverse agonists: human HTR5A inverse agonism. P47898. HTR5A cell line, luminescence. inhibition, % at 9.3 µM. 340,000 tested, 0.083% active. AID 504634; in the data active = inhibition mostly above about 23%, no sharp cut-off; inactive = mostly below about 18%;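 also: 0% = cells with DMSO and 100% = no-cell wells with DMSO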
# MOR-DOR inv ag-1 = mu-delta opioid heterodimer inverse agonism; P35372+P41143; 340,000 tested, 0.21% active; cell-based MOR-DOR heterodimer luminescence; inhibition, % at 9.3 µM; AID 504357; in the data active = inhibition above about 22%, passing the limit was not always enough;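 also: 0% = cells with DMSO and 100% = wells without cells with DMSO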
# HTR5A ag ctr = counter-screen for OPRM1-OPRD1 agonists: human HTR5A agonism; HTR5A agonist assay, luminescence, cell-based; activation, % at 9.3 µM; 340,000 tested, 0.61% active; AID 504692; in the data active = activation mostly above about 9.5%, no sharp cut-off; inactive = mostly below about 7.6%;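 also: 0% = cells with vehicle only and 100% = reference agonist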
# OPRM1-D1 inv cf = confirmation of human OPRM1-OPRD1 heterodimerization inverse agonists. shares compounds with MOR-DOR inv ag-1. AID 504900. 580 tested, 20% active. inhibition, % at 9.3 µM. cells expressing OPRM1/OPRD1 heterodimer, luminescence; in the data active = inhibition above about 32%;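 also: 0% = cells with DMSO and 100% = wells lacking cells with DMSO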
# HTR5A inv ctr2 = counter-screen for OPRM1-OPRD1 inverse agonists: human HTR5A inverse agonism | shares compounds with MOR-DOR inv ag-1 | HTR5A-expressing cells, luminescence | inhibition, % at 9.3 µM | 580 tested, under 10 active | AID 504914;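 also: 0% = cells with DMSO and 100% = no-cell wells with DMSO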
# VATPase regulator = regulators of yeast V-ATPase proton transport; shares compounds with V-ATPase pHluor; S. cerevisiae pHLuorin cytosolic pH; response, % at 10 µM; 980 tested, 2% active; in the data active = response above about 24%;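 also: plate controls were vehicle wells for no effect and positive control wells for full effect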
# MOR-DOR inv ag-2 = inverse agonist of OPRM1-OPRD1 heterodimerization in HTR5A counter-screen; shares compounds with HTR5A inv ctr; U2OS counter-screen cells, complementation luminescence; inhibition, % at 9.3 µM; 190 tested, under 10 active; AID 504912;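 also: 0% = cells with DMSO and 100% = wells without cells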
# HTR5A inv conf = HTR5A (human) inverse agonism, confirmation; shares compounds with HTR5A inv ctr; HTR5A-expressing cells, luminescence; inhibition, % at 9.3 µM; 190 tested, under 10 active;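 also: 0% = cells with DMSO and 100% = no cells with DMSO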
# MOR-DOR ag-2 = opioid heterodimer agonism, HTR5A counter-screen. shares compounds with HTR5A ag ctr. 800 tested, 13% active. U2OS counter-screen cells, complementation luminescence, 3 h. activation, % at 9.3 µM; in the data active = activation above about 18%
# HTR5A ag confirm = HTR5A (human) agonism, confirmation | shares compounds with HTR5A ag ctr | HTR5A agonist cell assay, luminescence | activation, % at 9.3 µM | 800 tested, 17% active; in the data active = activation above about 17%;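 also: 0% = cells with vehicle only and 100% = full reference agonist response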
# Numbers without * were called inactive; . = not tested or not shown. Hits are enriched below; roughly 1.7% of the tested compounds scored in any of these assays. Unless noted, no rule for the calls is given here.
SMILES,V-ATPase pHluor,beta cell repl,MOR-DOR ag-1,HTR5A inv ctr,MOR-DOR inv ag-1,HTR5A ag ctr,others
Cc1[nH]c2ccccc2c1C(=O)C(=O)N1CCC2(CC1)OCCO2,0,-1,-2,3,10,-1,
C[N+](C)(C)CC(=O)Nc1ccc(Cl)cc1C(=O)c1ccccc1,3,-3,-3,9,15,-3,
CN1C(=O)N(C)C(=O)C(CCc2ccncc2)(Cc2ccc3c(c2)OCO3)C1=O,2,-1,0,-7,2,2,
O=C(O)CCn1cc(C=C2C(=O)NC(=O)NC2=O)c(-c2ccc(Br)cc2)n1,-2,0,-2,-3,11,1,
CCCCCCn1c(=O)c(C(=O)Nc2c(C)n(C)n(-c3ccccc3)c2=O)c(O)c2ccccc21,11*,-5,2,-20,-9,7,VATPase regulator=2
COc1ccc(-n2c(C)cc(C(=O)C[N+]34CCN(CC3)CC4)c2C)cc1,1,-4,1,25,-3,4,
NCCc1c[nH]c2ccc(F)cc12,.,-4,.,.,.,.,
N=C1c2ccccc2CN1c1ccc(F)c([N+](=O)[O-])c1,0,-4,-1,2,6,-1,
CC1CN(O)C2CCc3c(no[n+]3[O-])C12O (stereo unspecified),3,2,-5,-29,31*,3,OPRM1-D1 inv cf=-29;HTR5A inv ctr2=3
CNCCc1c[nH]c2ccc(O)cc12,-2,1,-2,-304,9,124*,MOR-DOR ag-2=3;HTR5A ag confirm=6
O=C(CN1CCCCC1)c1ccc(OC(F)F)cc1,-3,-1,-2,-17,13,7,
CCCN(CCC)[C@@H]1CCc2cccc(O)c2C1,3,-2,-1,-152,5,43*,MOR-DOR ag-2=1;HTR5A ag confirm=67*
CC(C)(C)N(NC(=O)c1ccccc1)C(=O)c1ccccc1,-5,-1,0,1,-1,-3,
Cc1cccc(CCNCc2cc3cc(C)cc(C)c3[nH]c2=O)c1,-2,-1,-3,-13,14,4,
C[C@H]1CCC/C=C/[C@@H]2C[C@H](O)C[C@H]2[C@@H](O)/C=C/C(=O)O1,3,.,-10,5,42*,-1,OPRM1-D1 inv cf=-455;HTR5A inv ctr2=-24
CC12CN3CCN(CC(C3)/C1=N/NC(N)=O)C2,-4,1,-4,15,20,5,
CCC1CCCCN1CC(=O)c1ccc(OC(F)F)cc1 (stereo unspecified),-1,-4,-8,17,42*,6,OPRM1-D1 inv cf=14;HTR5A inv ctr2=41
O=C(CN1CCCCC1)c1cccc(Br)c1,1,0,-13,3,68*,-3,OPRM1-D1 inv cf=-444;HTR5A inv ctr2=-13
Cc1ccc(NC2=NCCCS2)cc1Cl,0,-3,1,-1,-7,0,
Cc1[nH]c2ccccc2c1C(=O)C(=O)N1CC2CC(C1)c1cccc(=O)n1C2 (stereo unspecified),9.1*,-1,-1,-5,4,2,VATPase regulator=-1
CN1C(=O)/C(=C\c2ccc(Br)s2)C(=O)NC1=S,21*,.,0,-4,-1,1,VATPase regulator=97*
C=CCn1c(O)c(C(CC)=NCCc2c[nH]c3ccccc23)c(=O)[nH]c1=O,-4,0,-1,-104,3,31*,MOR-DOR ag-2=-2;HTR5A ag confirm=-1
N#Cc1c(/N=C/c2ccc(O)cc2O)sc2c1C1CCN2CC1,0,-2,-10,7,51*,-2,OPRM1-D1 inv cf=-4;HTR5A inv ctr2=10
C=C(C)[C@@]12OC3(c4ccccc4)O[C@@H]1C1[C@@H]4O[C@]4(CO)[C@@H](O)[C@]4(O)C(=O)C(C)=C[C@H]4[C@@]1(O3)[C@H](C)[C@H]2OC(=O)/C=C/C=C/c1ccccc1 (stereo partly specified),0,-6,-2,4,12,33*,MOR-DOR ag-2=-4;HTR5A ag confirm=-2
CCCCCCNC(=O)N[C@H](Cc1ccc(O)cc1)C(=O)NCCC[C@H]1CN2C(=NC[C@H]2CCC)N1CC1CCC1,.,-4,.,.,.,.,
SMILES,V-ATPase pHluor,beta cell repl,MOR-DOR ag-1,HTR5A inv ctr,MOR-DOR inv ag-1,HTR5A ag ctr,others
Cc1cccc(C(=O)Nc2ccc(Cl)cc2C(=O)c2ccccc2)c1,9.0*,2,4,-16,-24,-2,VATPase regulator=-1
NS(=O)(=O)c1cccc(N2CCNCC2)c1,1,-2,-2,9,10,-3,
COc1ccc(CNC(=O)C(NC(C)=O)C(C)C)cc1OC (stereo unspecified),0,-2,-2,18*,10,-7,MOR-DOR inv ag-2=5;HTR5A inv conf=-8
O=C(O)CCn1cc(C=C2C(=O)NC(=S)NC2=O)c(-c2cccc(Cl)c2)n1,8.0*,1,-1,28,7,-4,VATPase regulator=-1
C=CCn1c(O)c(/C(C)=N/N2CCN(C)CC2)c(=O)[nH]c1=O,-1,-4,0,-1,2,0,
CCCCn1c(NS(=O)(=O)c2ccccc2)c(C(=O)OCC)c2nc3ccccc3nc21,0,.,-6,13,32*,0,OPRM1-D1 inv cf=-16;HTR5A inv ctr2=-14
CCOCC(=O)NC1CCSC1=O (stereo unspecified),3,-1,-2,0,10,2,
O=C1NC(=O)C2(Cc3cc([N+](=O)[O-])ccc3N3CCN(C(=O)c4ccccc4)CC32)C(=O)N1 (stereo unspecified),1,4,0,12,1,-4,
CC1CC2(O)c3no[n+]([O-])c3CCC2N1O (stereo unspecified),3,-2,-5,24,25,-2,
Cc1cccc(CCNCc2cc3cccc(C)c3[nH]c2=O)c1,1,-4,1,-54,-3,15*,MOR-DOR ag-2=1;HTR5A ag confirm=2
NCCc1c[nH]c2ccc(C(N)=O)cc12,0,-3,-2,-216,11,96*,MOR-DOR ag-2=0;HTR5A ag confirm=83*
CC(C)C1C(C#N)=C(N)Oc2c1c(=O)oc1ccccc21 (stereo unspecified),-1,.,.,.,.,.,

# High-throughput results (PubChem)
